Dicer processing – inhibitors of Dicer pre-microRNA processing, primary screen, biochemical, cat-ELCCA, chemiluminescence | cat-ELCCA pre-miR-21 Dicer processing; stronger effect = higher value | actives 6% (n = 47,000) | z-score at 25 µM; in the data active = z-score above about 3, passing the limit was not always enough;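 also: higher signal means more uncleaved substrate so more Dicer inhibition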
Target sequence (Q9UPY3 whole entry, looked up): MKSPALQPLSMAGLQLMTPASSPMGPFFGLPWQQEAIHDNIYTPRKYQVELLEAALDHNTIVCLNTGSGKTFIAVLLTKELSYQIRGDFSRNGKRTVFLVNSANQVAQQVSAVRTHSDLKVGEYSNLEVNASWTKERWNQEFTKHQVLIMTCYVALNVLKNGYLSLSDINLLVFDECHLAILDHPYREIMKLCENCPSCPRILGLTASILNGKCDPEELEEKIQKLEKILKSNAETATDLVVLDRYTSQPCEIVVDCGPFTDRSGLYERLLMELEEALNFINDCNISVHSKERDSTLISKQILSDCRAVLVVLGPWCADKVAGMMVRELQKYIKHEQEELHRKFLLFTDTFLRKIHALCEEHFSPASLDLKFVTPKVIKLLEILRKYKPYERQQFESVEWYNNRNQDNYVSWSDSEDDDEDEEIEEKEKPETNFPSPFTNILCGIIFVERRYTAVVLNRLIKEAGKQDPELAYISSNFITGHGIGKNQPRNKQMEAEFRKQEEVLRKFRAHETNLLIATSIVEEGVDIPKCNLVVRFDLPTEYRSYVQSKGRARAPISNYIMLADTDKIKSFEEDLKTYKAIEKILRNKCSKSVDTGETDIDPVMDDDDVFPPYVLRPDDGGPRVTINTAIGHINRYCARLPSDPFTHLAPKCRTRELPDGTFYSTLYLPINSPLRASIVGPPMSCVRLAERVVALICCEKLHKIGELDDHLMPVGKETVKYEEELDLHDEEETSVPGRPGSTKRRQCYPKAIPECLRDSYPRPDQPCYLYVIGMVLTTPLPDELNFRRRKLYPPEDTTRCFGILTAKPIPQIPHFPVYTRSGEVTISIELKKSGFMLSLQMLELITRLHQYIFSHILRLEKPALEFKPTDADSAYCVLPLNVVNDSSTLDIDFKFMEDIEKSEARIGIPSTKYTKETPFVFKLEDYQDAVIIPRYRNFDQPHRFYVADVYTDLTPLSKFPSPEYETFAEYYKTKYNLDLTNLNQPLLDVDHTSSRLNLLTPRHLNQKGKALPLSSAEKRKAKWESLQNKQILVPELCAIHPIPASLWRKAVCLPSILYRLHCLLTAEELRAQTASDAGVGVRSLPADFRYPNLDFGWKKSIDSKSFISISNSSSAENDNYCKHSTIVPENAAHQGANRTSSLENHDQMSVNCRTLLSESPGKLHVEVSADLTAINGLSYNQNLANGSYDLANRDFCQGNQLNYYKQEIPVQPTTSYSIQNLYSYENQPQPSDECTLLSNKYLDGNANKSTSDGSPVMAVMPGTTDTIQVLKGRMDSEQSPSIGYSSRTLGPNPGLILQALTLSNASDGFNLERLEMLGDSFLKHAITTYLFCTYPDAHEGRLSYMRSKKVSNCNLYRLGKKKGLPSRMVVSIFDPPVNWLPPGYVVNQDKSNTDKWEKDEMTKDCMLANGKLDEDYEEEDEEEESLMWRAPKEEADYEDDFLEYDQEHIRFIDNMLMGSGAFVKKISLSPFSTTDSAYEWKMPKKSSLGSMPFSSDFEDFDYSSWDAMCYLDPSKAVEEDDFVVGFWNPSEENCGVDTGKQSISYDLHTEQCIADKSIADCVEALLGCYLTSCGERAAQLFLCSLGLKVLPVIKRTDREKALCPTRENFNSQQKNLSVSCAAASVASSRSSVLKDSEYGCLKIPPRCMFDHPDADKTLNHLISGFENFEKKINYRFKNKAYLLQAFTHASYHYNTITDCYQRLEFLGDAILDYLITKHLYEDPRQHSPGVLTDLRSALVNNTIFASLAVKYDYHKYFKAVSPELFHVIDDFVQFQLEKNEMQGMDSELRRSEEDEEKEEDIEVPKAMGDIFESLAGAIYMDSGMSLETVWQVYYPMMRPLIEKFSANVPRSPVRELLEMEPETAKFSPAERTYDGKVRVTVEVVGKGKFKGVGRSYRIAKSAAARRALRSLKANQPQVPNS
Of the large screens only hits and unclear results are named; the others gave an inactive call. This is one part of a sample in which hits are shown more often than they occur.

CCN(CC)S(=O)(=O)c1ccc(N2C(=O)CC3(CCCC3)C2=O)c(Cl)c1	none
O=C(CSc1nc2ccccc2nc1N1CCCCC1)NCC1CCCO1 (configuration not stated)	Dicer processing 3.1
Cc1cc2nc(NC3=NCN(Cc4cccnc4)CN3)nc(C)c2cc1C	none
CCOCCOC(=O)C1=C(C)NC2=C(C(=O)CC(c3ccc(Cl)cc3)C2)C1c1ccccc1F (configuration not stated)	none
COc1ccc(C2C(C(=O)OC3CCCC3)=C(C)NC3=C2C(=O)CCC3)cc1OC (configuration not stated)	none
CN(C)c1ccc(-c2nc3n(n2)C(c2cccnc2)C2=C(CCCC2=O)N3)cc1 (configuration not stated)	none
O=C(NC(=O)c1ccccc1F)NC1CC1	none
CC(C)(O)C#Cc1ccc(/C=N/Nc2ccccc2)cc1	none
COc1ccc2nc(C)cc(Nc3ccccc3OC)c2c1	Dicer processing 3.3
CCOc1ccc(C2Nc3ccccc3NC3=C2C(=O)CC(c2ccccc2)C3)cc1 (configuration not stated)	Dicer processing 3.6
Cn1c(/C=C/c2ccc3c(c2)OCO3)nc2ccccc2c1=O	Dicer processing 6.24
CC1(C)CC(=O)C2=C(C1)Nc1ccccc1NC2c1cccc(Oc2ccccc2)c1 (configuration not stated)	none
Cc1cc(C(=O)CC(Sc2ccccc2N)c2c(F)cccc2Cl)ccc1Cl (configuration not stated)	none
CCCc1nc(N)c(C#N)c(-c2ccc(Cl)cc2)c1CC	none
Cc1ccc2ncnc(Nc3ccc(Cl)cc3)c2c1	none
O=C(NCCc1ccccn1)c1cn(S(=O)(=O)c2ccccc2)c2ccccc12	none
Cc1ccc(S(=O)(=O)Nc2ccc(C)cc2[N+](=O)[O-])cc1	none
COc1cccc(-c2nc(S(=O)(=O)c3ccc(Cl)cc3)c(N3CCOCC3)o2)c1	none
Cc1cc(C(F)(F)F)cc(NNS(=O)(=O)c2cc(C(F)(F)F)cc(C(F)(F)F)c2)n1	none
CSc1sc(C(=O)NNC(=O)c2ccc(Cl)cc2)cc1S(=O)(=O)C(C)C	none
Cc1cc2nc(NC3=NCN(Cc4ccco4)CN3)nc(C)c2cc1C	none
Cn1nc(-c2ccc(Sc3ccc(Cl)cc3)s2)cc1C(F)(F)F	none
COCCCN=C1NC(=O)C(CC(=O)Nc2cc(Cl)ccc2Cl)S1 (configuration not stated)	none
CSc1sc(NC(=O)Nc2ccc(Cl)cc2)cc1S(=O)(=O)C(C)C	Dicer processing 3.9
COC(=O)c1c(N)oc2c(-c3ccc(C)cc3)c3c(C(=O)OC)c(N)oc3cc12	Dicer processing 3.8
CNc1ncnc(NNC(=O)Nc2ccc(Cl)cc2)c1[N+](=O)[O-]	Dicer processing 4.5
CC1CCC2C(=O)N(c3ccc(O)cc3)C(=O)C2C1 (configuration not stated)	none
O=C(c1cc2n(n1)C(C(F)(F)F)CC(c1ccc(Br)cc1)N2)N1CCCCC1 (configuration not stated)	none
CN(C)S(=O)(=O)n1cc(/C=C/c2noc(-c3ccccc3O)n2)c2ccccc21	none
CC(C)OC(=O)C1C(=O)CC(C)(O)C(C(=O)OC(C)C)C1c1ccc(N(C)C)cc1 (configuration not stated)	none
Clc1ccc(Oc2ccccc2-n2nncc2-c2ccccc2)c(Cl)c1	none
COc1ccc(CN2CCN(S(C)(=O)=O)CC2)cc1OC	none
CCc1ccc(Oc2c(C(F)(F)F)oc3c(CN4CCOCC4)c(O)ccc3c2=O)cc1	none
Cc1cc(/C=N\Nc2ccc([N+](=O)[O-])cc2)c2c(C)ccc(C(C)C)cc1-2	none
O=C(CCCC(=O)c1ccccc1)c1ccccc1	none
Cc1cc(S(=O)(=O)n2ccc(-c3cc(Cl)sc3Cl)n2)cc(C)c1F	none
COc1ccc(-c2nc(-c3ccc(Cl)cc3)no2)cc1OC	none
O=C(Nc1nc2c(s1)CCc1ccccc1-2)c1ccc(F)c(Cl)c1	Dicer processing 3.72
CNNC(=S)Nc1ccc(Cl)cc1	none
Cc1cccc(Cn2nc(C(C)(C)C)cc2C(=O)Nc2ccc3c(c2)OCO3)c1	none
COc1cccc(NC(=S)Nc2ccc(OC)c(OC)c2)c1	none
CC(=O)Oc1ccc2c(c1)C(=O)c1cc(OC(C)=O)ccc1-2	Dicer processing 6.2
CC(C)CC(NC(=O)OC(C)(C)C)C(N)=O (configuration not stated)	none
COc1ccc(-c2cc3ccccc3c(=O)o2)cc1	none
Cc1cc(CN=C(N)NC(N)=S)c(C)cc1CN=C(N)NC(N)=S	none
CCOCCOC(=O)C1=C(C)NC2=C(C(=O)CC(C)(C)C2)C1c1ccc(OC)c(OC)c1 (configuration not stated)	none
O=C(O)/C=C/C(=O)Nc1ccc(N2CCCCCC2)c(NC(=O)/C=C/C(=O)O)c1	none
O=C(/C=C/c1ccccc1)NC(=S)Nc1ccc(S(=O)(=O)Nc2ccc(C(F)(F)F)cc2)cc1	none
CCc1ccccc1CSc1n[nH]c(=O)n1C(C)c1ccccc1 (configuration not stated)	none
COc1ccc(-c2noc(COc3ccc(C)cc3C)n2)cc1	none
N#Cc1ccc(CSC(=N)N)cc1	none
CNc1ncnc(NNC(=O)Nc2cccc(Cl)c2)c1[N+](=O)[O-]	none
COc1ccc(C2C3C(=O)N(c4ccc(F)cc4)C(=O)C3ON2c2ccccc2)cc1 (configuration not stated)	none
c1cn(CCCNc2ncnc3sc4c(c23)CCCCC4)cn1	none
Cc1c(S(=O)(=O)c2ccc(Cl)cc2)cnc2cc(C3CC3)nn12	none
CCN(CC)c1ccc(C2CC(=O)C3=C(C2)Nc2ccccc2NC3c2ccco2)cc1 (configuration not stated)	Dicer processing 8.2
COCCOc1nc2c(c(=O)n(C)c(=O)n2C)n1CCc1ccccc1	none
Cc1c2c(=O)n(-c3nc4ccccc4s3)nc-2cc(O)n1CCc1cnc[nH]1	Dicer processing 3.6
CCOC(=O)C(C)c1ccc2cc(OC)ccc2c1 (configuration not stated)	Dicer processing 4.6
CCOc1ccc2c(c1)C(=O)c1cc(O)ccc1-2	none
COc1ccc(NC(=S)NC(C)(C)C)c([N+](=O)[O-])c1	none
COc1ccc(O)c(C2=NN3C(C2)c2cccc(OC)c2OC3c2ccc(F)cc2)c1 (configuration not stated)	none
COc1ccc(Oc2sccc2[N+](=O)[O-])cc1	none
Cc1oc2c(F)c(F)c(F)c(F)c2c1C(=O)Oc1cccc(C(F)(F)F)c1	none
Oc1ccccc1C1=NN2C(C1)c1ccccc1OC2c1ccncc1 (configuration not stated)	none
Cc1ccc(-c2cn3c4ccccc4nc3n2CCO)cc1	none
CC(C)CNC(=O)N1c2ccccc2Sc2ccccc21	none
Cc1ccc(-c2noc(CSc3nnc(C)n3-c3ccccc3)n2)cc1	none
CC1CN(c2nc3ccccc3nc2SCC(=O)NC2CCCCC2)CC(C)O1 (configuration not stated)	none
Oc1ccc(/C=N/N=C/c2ccc(O)cc2O)c(O)c1	none
Cc1c2c(n3c(nc4ccccc43)c1C#N)N(Cc1cccnc1)CC2	none
CCOCCOC(=O)C1=C(C)NC2=C(C(=O)CCC2)C1c1cccc(F)c1 (configuration not stated)	none
Cc1ccc(-c2nnc(-c3ccc(Br)cc3)o2)cc1	Dicer processing 3.8
O=C(NCc1ccco1)c1cnn2c1NC(c1ccc(Br)cc1)CC2C(F)(F)F (configuration not stated)	Dicer processing 4.97
CCOc1ccc(C2C3=C(CC(C)(C)CC3=O)OC3=C2C(=O)CC(C)(C)C3)cc1	none
c1ccc2c(c1)nc(NCc1ccc3c(c1)OCO3)n2CCN1CCOCC1	none
COc1ccccc1Nc1nc(-c2sc(N)nc2C)cs1	none
O=c1c2ccccc2c(-c2ccc(Cl)cc2)nn1CN1CCOCC1	none
c1cc(-c2nc3ccccc3o2)nc(-c2nc3ccccc3o2)c1	none

High-throughput results: PubChem, Center for Chemical Genomics, University of Michigan
